A number with no mark means an inactive call. Where a call stands in place of a potency, no number is given. Active and inactive are the calls of the source. The call rests on the fitted dose curve; in most records, active means well fitted curve in the direction sought with a large enough effect in the repeat runs; inconclusive means weak or mixed curves; inactive means flat fitted curve, though single readings scatter.
Potency means the concentration at half of the fitted maximal effect; tags describe the fitted curve by direction and shape or compound fluorescence and quenching.

This assay can be described thus: qHTS assay to test for compound auto fluorescence at 460 nm (blue) in HepG2 cell free culture (AID 720685). The note with it: Cell-free culture medium, blue autofluorescence 405/460 nm; series mostly up to 91.3 µM. An excerpt:
U.S. Tox21 Program National Center for Advancing Translational Sciences [NCATS] NIH Chemical Genomics Center [NCGC] U.S. Environmental Protection Agency [EPA] National Institutes of Environmental Health Sciences [NIEHS] National Toxicology Program [NTP] U.S. Food and Drug Administration [FDA] Tox21 Assay Overview: Compound auto fluorescence often interferes with screening of the compound library against various biological targets and signaling pathways. Some of these compounds may have fluorophoric properties. Such properties may interfere with the assay outputs resulting in false positives and/or negatives. To decrease such complications and ensure the compound activities are relevant in terms of biological response, the Tox21 10K compound library was screened for auto fluorescence. From the fluorophores used as reporter signals in our screening assays, the auto fluorescence equivalencies of compounds against three fluorophores have been evaluated: Triamterene, Fluorescein and Rose Bengal sodium for blue, green and red fluorescence, respectively. The fluorescence intensities were measured using Excitation/Emission wavelengths at 405/460nm, 485/535nm and 540/590nm for blue, green and red labels, respectively. This assay includes the blue fluorescence data.
Tox21 Assay Protocol Summary: 5 uL of culture medium (MEM containing 10% FBS) per well was dispensed into black wall/clear bottom 1536-well plates using a Multidrop Combi Dispenser (ThermoFisher Scientific, Waltham, MA). After 23 nL compound or DMSO vehicle was transferred into assay plate by a pintool work station (Kalypsys, San Diego, CA), fluorescence intensities in the assay plates were measured by an Envision (PerkinElmer, Shelton, CT) plate reader using three labels for measuring blue, green and red fluorescence at […] 460, 535 and 590nm respectively.
(qHTS replaces the single test concentration by a dilution series.)
`CC(C)OC(=S)S`: the Potency result was “inactive”.
On to `CCOC(=O)CC(=O)CCl`, for which the Potency entry was “inactive”.
`Clc1ccc(CSC(Cn2ccnc2)c2ccc(Cl)cc2Cl)cc1` (stereo not given): the fluorescence, % of fluorescent control is 0.0769% [at 18.6 µM].
Consider `CCCCCCCCCCCCCCCCCCn1cc[n+](C)c1`, for which the Potency result was “inactive”.
On the same count and under the same terms, the entry for `O=C(CBr)c1ccc(O)cc1` is “inactive”.
For the compound `CC(=O)[O-].CC(=O)[O-].[Hg+2]`, the Potency entry was “inactive”.
On the same count and under the same terms, the entry for `CC(=O)[O-].CC(=O)[O-].O.O.[Cd+2]` is “inactive”.
Consider `Clc1ccc(CCC(Cn2ccnc2)Sc2c(Cl)cccc2Cl)cc1` (stereo not given), for which the fluorescence, % of fluorescent control was 0.0259% [at 18.6 µM].
In the case of `C1CCC2CCCCC2C1` (stereo not given), the Potency entry was “inactive”.
The same measure, in the same setting: for `Fc1cccc(Cl)c1CCl` the value was “inactive”; for `CN(C)S(=O)(=O)N(SC(F)(Cl)Cl)c1ccccc1`, “inactive”; for `c1ccc2cc3c(cc2c1)-c1cccc2cccc-3c12`, 1410 nM [fluorescent] (active).
The same measure, in the same setting: for `CC1(C)CN=C(NN=C(/C=C/c2ccc(C(F)(F)F)cc2)/C=C/c2ccc(C(F)(F)F)cc2)NC1` the value was “inactive”; for `CCOP(=O)(NC(C)C)Oc1ccc(SC)c(C)c1` (stereo not given), “inactive”.
Still for that read-out and setting: for `CCCCCCCCCBr` the value was “inactive”; for `CCOCCOC(C)=O`, “inactive”; for `OC(c1ccc(Cl)cc1)(c1ccc(Cl)cc1)C(Cl)(Cl)Cl`, “inactive”.
With `O=c1[nH]c2ccccc2n1CCCN1CCC(n2c(=O)[nH]c3cc(Cl)ccc32)CC1`, the Potency entry was “inactive”.
Same read-out and setting: for `c1ccc2c(c1)[nH]c1cnccc12` the value was “inactive”; for `S=C(SSC(=S)N1CCCCC1)N1CCCCC1`, “inactive”; for `CC(=O)O[C@H]1CC[C@@]2(C)C(=CC[C@@H]3[C@@H]2CC[C@]2(C)C(=O)CC[C@@H]32)C1`, “inactive”.
For `ClC(Cl)=C(Cl)Cl`, the Potency result is “inactive”.
On the same count and under the same terms, the entry for `Oc1ccc(C2(c3ccc(O)cc3)c3ccccc3-c3ccccc32)cc1` is “inactive”; for `O=CC(Br)(Br)Br` it is “inactive”; for `O=C1c2ccccc2C(=O)C1C(=O)C(c1ccccc1)c1ccc(Cl)cc1` (stereo not given) it is “inactive”.
For `Oc1ccc(C(c2ccc(O)cc2)(C(F)(F)F)C(F)(F)F)cc1`, the Potency entry is “inactive”.
Same read-out and setting: the entry for `C=CC(=O)OCCCCOC(=O)C=C` is “inactive”; for `O=C(CCCN1CCC2(CC1)C(=O)NCN2c1ccccc1)c1ccc(F)cc1` it is “inactive”.
As for `CCCN(CCC)CCc1c[nH]c2ccccc12`, the Potency result is “inactive”.
Still for that read-out and setting: the entry for `Cc1ccc(OP(=O)(Oc2ccccc2)Oc2ccccc2)cc1` is “inactive”; for `CC1(C)CC/C(=C/c2ccc(Cl)cc2)C1(O)Cn1cncn1` (stereo not given) it is “inactive”.
Still for that read-out and setting: the entry for `CC(=O)Nc1ccc2c(c1)Cc1ccccc1-2` is “inactive”; for `O=C(O)COc1nc(Cl)c(Cl)cc1Cl` it is “inactive”; for `Clc1ccc(C(c2ccc(Cl)cc2)C(Cl)(Cl)Cl)cc1` it is “inactive”.
Same read-out and setting: the entry for `CCCCCCCCc1ccc(O)cc1` is “inactive”; for `CC(=O)C(Cl)(Cl)Cl` it is “inactive”; for `CC(C)OS(C)(=O)=O` it is “inactive”.
With `CCOC(=O)OC1=C(c2cc(C)ccc2C)C(=O)NC12CCC(OC)CC2` (stereo not given), the Potency entry was “inactive”.
On the same count and under the same terms, for `CCc1nn(C)c(C(=O)NCc2ccc(C(C)(C)C)cc2)c1Cl` the value was “inactive”.
On to `CC(C)[C@H](C(=O)O[C@H](C#N)c1cccc(Oc2ccccc2)c1)c1ccc(Cl)cc1`, for which the Potency result is “inactive”.

For the origin of these results see PubChem BioAssay (Tox21).
